Compound activity (PubChem)
C diff HTS = C. difficile growth inhibition. Clostridium difficile clinical isolate growth, OD600, 24 h; stronger effect = lower value. growth activity, negative = inhibition, % at 16 µg/mL (by protocol). actives 0.25% (n = 86,000). AID 1259249;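 active = mean growth activity at or below -80% and every replicate also at or below -80%; inconclusive = mean at or below -80% but some replicate above -80%; inactive = mean growth activity above -80%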;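 note: 0% = DMSO wells and -100% = levofloxacin 16 µg/mL wells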
Pf Dd2 growth = blocks growth of Plasmodium falciparum Dd2 parasites; activity change, % at 10 µM; AID 1159554; P. falciparum Dd2 growth, SYBR Green, 72 h; stronger effect = lower value; actives 2.3% (n = 94,000); in the data active = activity change below about -80%; inconclusive = no clear call, values can overlap the other calls
T cruzi growth-1 = inhibitors of T. cruzi proliferation. T. cruzi beta-gal in NIH3T3, GalScreen luminescence, 90 h. inhibition, % at 8.34 µM. actives 5.9% (n = 77,000). AID 624255;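 active = mean inhibition above about 93%, with at least 55% of replicates each passing it, limit read from the data, passing the limit was not always enough; inconclusive = only one of those two conditions holds; inactive = neither condition holds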
T cruzi growth-2 = blocks T. cruzi growth in NIH3T3 host cells; shares compounds with T cruzi growth-1; T. cruzi beta-gal in NIH3T3, GalScreen luminescence, 90 h; inhibition, % at 8.35 µM; actives 72% (n = 5,600);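 active = mean replicate inhibition above about 95% and at least 55% of replicates individually reaching it, limit read from the data; inconclusive = only one of the two criteria is met; inactive = neither criterion is met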
T cruzi growth-3 = inhibitors of T. cruzi proliferation; shares compounds with T cruzi growth-1; T. cruzi beta-gal in NIH3T3, GalScreen luminescence, 90 h; inhibition, % at 2.09 µM; actives 21% (n = 5,600);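 active = mean inhibition above about 95%, with at least 55% of replicates also reaching it, limit read from the data; inconclusive = meets just one of the two conditions; inactive = meets neither condition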;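 note: plate controls were neutral control median for no effect and positive control median for full effect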
3T3 cytotox = kills mouse NIH/3T3 fibroblasts. shares compounds with T cruzi growth-1. NIH/3T3 viability, CellTiter-Glo ATP luminescence, 90 h. cytotoxicity (signal decrease), % at 8.35 µM. actives 14% (n = 5,600). AID 651742;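 active = mean signal decrease across replicates above about 35% based on untreated-well scatter, with enough replicates individually passing, limit read from the data; inconclusive = no rule stated though some were filed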;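 note: 0% = median of neutral control wells and 100% = median of positive control wells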
NIH3T3 tox 2 = kills mouse NIH/3T3 fibroblasts; shares compounds with T cruzi growth-1; NIH/3T3 viability, CellTiter-Glo ATP luminescence, 90 h; inhibition, % at 24.9 µM; actives 56% (n = 5,600); AID 651744;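 active = mean loss of cell viability signal at or above a set limit, and enough replicates individually reaching it; inconclusive = meets only the mean limit or only the replicate share; inactive = meets neither condition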;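 note: 0% = median of neutral control wells and 100% = median of positive control wells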
An asterisk follows results filed as active. Only some compounds are listed: those with a hit (about 6.7% of all), similar ones and a draw of the others.

Cc1ccc(-c2ccc3c(c2)O[C@@H](CN(C)Cc2ccccn2)[C@H](C)CN([C@@H](C)CO)S3(=O)=O)cc1 was read as C diff HTS 2, Pf Dd2 growth -62, T cruzi growth-1 119*, T cruzi growth-2 98*, T cruzi growth-3 82, 3T3 cytotox 64* and NIH3T3 tox 2 103*.
For C[C@H](O)C#Cc1ccc([C@@H]2[C@@H](CO)N3CCCCN(S(=O)(=O)c4ccccc4)C[C@@H]23)cc1 the results were C diff HTS -4, Pf Dd2 growth -16 and T cruzi growth-1 24.
O=C(C[C@H]1CC[C@H](NC(=O)Nc2ccc(C(F)(F)F)cc2)[C@H](CO)O1)NCc1cc(F)cc(F)c1 was read as Pf Dd2 growth -1 and T cruzi growth-1 -43.
Screening CN1C(=O)c2cc(NC(=O)c3cnccn3)ccc2OC[C@@H]2O[C@H](CC(=O)N[C@H]3CCN(Cc4ccccc4)C3)CC[C@@H]21 returned C diff HTS -4, Pf Dd2 growth -10, T cruzi growth-1 109*, T cruzi growth-2 95*, T cruzi growth-3 inconclusive, 3T3 cytotox -13 and NIH3T3 tox 2 2.
Screening COc1ccc(NC(=O)Nc2ccc3c(c2)C(=O)N([C@@H](C)CO)C[C@H](C)[C@@H](CN(C)S(=O)(=O)c2c(C)noc2C)OCCCC[C@H](C)O3)cc1 returned C diff HTS -5, Pf Dd2 growth -83*, T cruzi growth-1 107*, T cruzi growth-2 102*, T cruzi growth-3 -8, 3T3 cytotox -12 and NIH3T3 tox 2 -7.
Cc1noc(C)c1S(=O)(=O)N(C)C[C@H]1Oc2ccc(NS(=O)(=O)c3ccccc3)cc2CC(=O)N([C@H](C)CO)C[C@H]1C was read as C diff HTS -6, Pf Dd2 growth 1 and T cruzi growth-1 34.
Screening Cc1ccccc1S(=O)(=O)N1CCCCN2[C@@H](CO)[C@H](c3ccc(-c4cncnc4)cc3)[C@@H]2C1 returned C diff HTS -1, Pf Dd2 growth -28, T cruzi growth-1 117*, T cruzi growth-2 73, T cruzi growth-3 22, 3T3 cytotox 11 and NIH3T3 tox 2 inconclusive.
Screening CCCC(=O)Nc1ccc2c(c1)OC[C@H](C)N(C(=O)c1cccnc1)C[C@@H](C)[C@H](OC)CN(C)C2=O returned Pf Dd2 growth -38, T cruzi growth-1 100*, T cruzi growth-2 61, T cruzi growth-3 -25, 3T3 cytotox 11 and NIH3T3 tox 2 -8.
Screening C[C@H](CO)N1C[C@H](C)[C@@H](CN(C)C(=O)Cc2ccncc2)Oc2cc(C#Cc3ccccc3F)ccc2S1(=O)=O returned C diff HTS -5 and Pf Dd2 growth -51.
`CN(C)C(=O)C[C@H]1C[C@@H]2c3cc(NC(=O)c4ccc5c(c4)OCO5)ccc3O[C@@H]2[C@H](CO)O1` gave C diff HTS 2, Pf Dd2 growth 7 and T cruzi growth-1 -27.
O=C(c1cccc(F)c1)N1CC[C@@H]2[C@H]1c1cc(-c3ccccc3F)ccc1N[C@@H]2CO was read as C diff HTS -5, Pf Dd2 growth 30 and T cruzi growth-1 90.
For CC(C)CC#Cc1cnc2c(c1)C(=O)N([C@@H](C)CO)C[C@H](C)[C@@H](CN(C)Cc1cccc(F)c1)O2 the results were C diff HTS 3, Pf Dd2 growth -9, T cruzi growth-1 102*, T cruzi growth-2 108*, T cruzi growth-3 83, 3T3 cytotox 17 and NIH3T3 tox 2 105*.
For CN(C)C(=O)c1ccc(-c2ccc3c(c2)[C@H]2[C@H](CCN2C(=O)Cc2ccccn2)[C@@H](CO)N3C)cc1 the results were C diff HTS -6, Pf Dd2 growth -38, T cruzi growth-1 inconclusive, T cruzi growth-2 106*, T cruzi growth-3 46, 3T3 cytotox -5 and NIH3T3 tox 2 -8.
C[C@H](CO)N1C[C@H](C)[C@H](CN(C)Cc2cccc(F)c2)Oc2ncc(C#CCc3ccccc3)cc2C1=O was read as Pf Dd2 growth -16 and T cruzi growth-1 -74.
`C[C@@H]1CCCCO[C@@H](CN(C)CC2CC2)[C@H](C)CN([C@H](C)CO)C(=O)c2cc(NC(=O)Nc3ccccc3)ccc2O1` gave Pf Dd2 growth -35 and T cruzi growth-1 86.
Screening O=C(C1CCC1)N1CC[C@@H]2[C@H](CO)Nc3ccc(Br)cc3[C@@H]21 returned C diff HTS 4 and Pf Dd2 growth -66.
`C[C@@H]1CN([C@@H](C)CO)C(=O)c2cc(/C=C/c3ccccc3)cnc2O[C@@H]1CN(C)S(=O)(=O)c1ccccc1` gave C diff HTS 5, Pf Dd2 growth -10 and T cruzi growth-1 37.
For COc1ccc2c3c([nH]c2c1)[C@H](CO)N(C(=O)NC(C)C)CC31CCN(C(=O)c2cccnc2)CC1 the results were C diff HTS 3 and Pf Dd2 growth -4.
`C[C@@H]1CCCCO[C@H](CN(C)Cc2ccc(C(=O)O)cc2)[C@@H](C)CN([C@@H](C)CO)C(=O)c2cc(NC(=O)Nc3ccc4c(c3)OCO4)ccc2O1` gave C diff HTS -4, Pf Dd2 growth 18 and T cruzi growth-1 8.
COc1ccc(CN(C)C[C@H]2OCCCC[C@@H](C)Oc3ccc(NS(=O)(=O)c4ccc(Cl)cc4)cc3C(=O)N([C@H](C)CO)C[C@H]2C)cc1 was read as C diff HTS 1, Pf Dd2 growth -71, T cruzi growth-1 119*, T cruzi growth-2 115*, T cruzi growth-3 92, 3T3 cytotox 34 and NIH3T3 tox 2 106*.
For COc1ccc(NC(=O)N(C)C[C@@H]2Oc3ccc(NC(=O)Nc4ccc(C(F)(F)F)cc4)cc3CC(=O)N([C@@H](C)CO)C[C@H]2C)cc1 the results were C diff HTS -1, Pf Dd2 growth -66 and T cruzi growth-1 30.
Screening O=C(NCC1CCCCC1)[C@H]1[C@H](CO)[C@H]2Cn3c(ccc(C4=CCCCC4)c3=O)[C@@H]1N2 returned C diff HTS 0, Pf Dd2 growth 4 and T cruzi growth-1 43.
O=C(C[C@@H]1C=C[C@H](NC(=O)c2cccnc2)[C@@H](CO)O1)NCc1ccncn1 was read as C diff HTS 4 and Pf Dd2 growth -10.
COc1ccc(S(=O)(=O)N(C)C[C@H]2Oc3ccc(NC(=O)Cn4cnnn4)cc3C(=O)N([C@@H](C)CO)C[C@H]2C)cc1 was read as C diff HTS -6, Pf Dd2 growth -16, T cruzi growth-1 100*, T cruzi growth-2 37, T cruzi growth-3 -33, 3T3 cytotox 10 and NIH3T3 tox 2 6.
